Inconclusive results are not listed. Entries that show only a call come without a potency. Calls of active or inactive are those of the source. Calls come from the whole dose curve; as a rule, active = well fitted curve in the direction sought with a large enough effect in the main read-out, with a control signal flat (not every such curve was filed as active); inconclusive = small, poorly fitted or top-dose-only effect, or effect the other way, or a change in a side signal; inactive = no such curve, though single readings can be large or run the other way.
Assay: qHTS Validation Assay to Find Inhibitors of Chronic Active B-Cell Receptor Signaling (AID 485345)
Details: ABC-DLBCL cells, chronic BCR signaling reporter, CBG luciferase; series mostly up to 46.1 µM
Source text: NIH Molecular Libraries Probe Production Network [MLPCN]
NIH Chemical Genomics Center [NCGC]
PI Name: Dr. R. Eric Davis
Diffuse large B-cell lymphoma (DLBCL) is the most common category of non-Hodgkin lymphoma, with ~20,000 new cases per year in the United States. DLBCL should be regarded as a collection of different neoplasms. Microarray gene expression analysis has defined two principal types of DLBCL, named for their similarity to normal B cell stages or activation states: a germinal center B-cell (GCB) type, and an activated B-cell (ABC) type. In ABC-DLBCL, a constitutive high-level activity of the NF-kappaB family of transcription factors has been observed (1) and NF-kappaB target genes are more highly expressed in ABC primary tumors than in GCB tumors. Functional studies have shown a constitutive high-level activity of the IkappaB (inhibitor of kappa-B) kinase (IKK) complex. […] Further analysis of DLBCL primary tumors for NF-kappaB target gene expression imply that although CARD11 is required for constitutive IKK activity in all ABC-DLBCL lines, mutations in CARD11 may be the root cause of IKK activation only in lines or tumors with such mutations. In other words, CARD11 mutations may explain NF-kappaB activation in only 10% of ABC-DLBCL cases. […] This process has been termed 'chronic active BCR signaling' (CABS).
The goal of this screen is to find small-molecule inhibitors of the CABS pathway found in ABC-DLBCL lines using a cell-based assay that measures IkappaBalpa stability, which has already been extensively validated in the OCI-Ly3 line (PubChem AID:445; REF: 4).
A cell-sensor assay for I-kappa-B-alpha stabilization has been developed. The assay uses green (CBG68) and red (CBR) emitting beetle luciferases [Chroma-GloTM developed by Promega Corp.] where the green luciferase is fused to IkappaBalpha and the red luciferase is present in its native state. Both luciferase genes are stably present in the TMD8 human ABC DLBCL cell line, but their expression is under the control of tetracycline-inducible promoters. Following the addition of doxycycline to induce expression of the luciferases, the green luminescence in control cultures rises only slowly because the CBG fusion partner IkappaBalpha is targeted by IKK activity for rapid degradation. In contrast, green luminescence rises rapidly in the presence of proteasome inhibitors or IKK inhibitors. The rise in red luminescence of CBR is not affected by proteasome or IKK inhibitors, and serves as normalization for cell number and nonspecific effects. Compounds were screened as a concentration-titration series that ranged from 46 uM to 3 nM.
NCGC Assay Protocol Summary:
Cells were seeded in 1536-well plates at 5000 cells/4uL in IMDM medium containing 0.5% FBS, w/o phenol red, 1% penicillin/streptomycin. Then, 23 nL of compounds or DMSO were delivered to each well using a pin tool. One uL 20ng/ml doxycycline was then dispensed into white solid 1536-well plates and the plates were incubated at 37C/5% C02 in a cell incubator for 4 hrs. Then 4 uL luminescent substrate mix (in-house prepared: 150 mM Tris-Cl, pH 7.6, 3 mM MgCl2, 1% Triton X-100, 5 mM DTT, 0.2 mM CoA, 0.15 mM ATP, 5 mM D-luciferin, final concentrations) was added to each well. The plate was incubated at r.t. for 10-15 min. The plates were measured on a ViewLux plate reader for green luminescence (540/20 nm filter) and red luminescence (618/8 nm filter). The green and red luminescent signals were corrected for red and green luminescence filter overlap using previously determined filter calibration constants (determined using the procedure outlined in the Promega Technical Manual; REF 4). The %Activity was determined from the ratio of corrected green/red luminescent values. MG132 were used as control. Green luminescent and ratio %Activity was determined by normalizing to the difference in signal between basal cells (0% Activity) and cells incubated with 10 uM of the proteasome inhibitor MG-132 (100% Activity). […]
With `CCCN1CC[C@@H]2c3cc(O)ccc3CC[C@@H]21` the Potency was “inactive”.
For `C=CCN1CC[C@]23c4c5ccc(O)c4O[C@@H]2/C(=N/N=C2\CC[C@@]4(O)C6Cc7ccc(O)c8c7[C@@]4(CCN6CC=C)[C@@H]2O8)CC[C@@]3(O)C1C5`, the Potency was “inactive”.
With `COc1ccc(OC)c(C(O)C(C)N)c1` (stereo not given) the Potency was “inactive”.
In the case of `C[N+]1(C)CCOC(O)(c2ccc(-c3ccc(C4(O)C[N+](C)(C)CCO4)cc3)cc2)C1` (stereo not given), the Potency is reported as “inactive”.
In the case of `C#CCN[C@H](C)Cc1ccccc1`, the Potency is reported as “inactive”.
With `O=[N+]([O-])c1cc(O)c(O)c([N+](=O)[O-])c1` the Potency was “inactive”.
For `CN(N=O)c1cc(O)ccc1O`, the Potency was “inactive”.
With `CC(C)(O)[C@@H]1C2OC(=O)[C@@H]1[C@]1(O)C[C@H]3O[C@]34C(=O)O[C@H]2[C@]14C` (tested in a mixture with another compound) the Potency was “inactive”.
For `CC(=O)NBr`, the Potency was “inactive”.
With `N[C@@]1(C(=O)O)CC[C@@H](C(=O)O)C1` the Potency was “inactive”.
For `CC(C)[C@@]1(NC(=O)[C@@H]2C[C@@H]3c4cccc5[nH]cc(c45)C[C@H]3N(C)C2)O[C@@]2(O)[C@@H]3CCCN3C(=O)[C@H](Cc3ccccc3)N2C1=O`, the Potency was “inactive”.
With `CC(=O)OCC1=C(C(=O)O)N2C(=O)[C@@H](NC(=O)CCC[C@@H](N)C(=O)O)[C@H]2SC1` the Potency was “inactive”.
With `C[N+]1(C)CCc2cc3c(cc2[C@H]1[C@@H]1OC(=O)c2c1ccc1c2OCO1)OCO3` the Potency was “inactive”.
With `CCOC(=O)c1ncn2c1[C@@H]1CCCN1C(=O)c1cc(OC)ccc1-2` the Potency was “inactive”.
In the case of `C=CCN1C[C@@H](C)N([C@H](c2ccc(C(=O)N(CC)CC)cc2)c2cccc(OC)c2)C[C@@H]1C`, the Potency is reported as “inactive”.
In the case of `NCCCP(=O)(O)O`, the Potency is reported as “inactive”.
For `CN1CCC(c2c[nH]c3ccc(O)cc23)CC1`, the Potency was “inactive”.
For `CC(N)Cc1c[nH]c2ccc(OCc3cccs3)cc12` (stereo not given), the Potency was “inactive”.
With `NC(=O)CI` the Potency was “inactive”.
In the case of `CC(N)Cc1c[nH]c2ccc(O)cc12` (stereo not given), the Potency is reported as “inactive”.
For `C[N+]1(C)C2CCC1CC(OC(=O)c1c[nH]c3ccccc13)C2` (stereo not given), the Potency was “inactive”.
For `C[N+](C)(C)CC#CCN1CCCC1=O`, the Potency was “inactive”.
In the case of `CN(C(=O)Cc1ccc(Cl)c(Cl)c1)C(CN1CCCC1)c1cccc(OCC(=O)O)c1` (stereo not given), the Potency is reported as “inactive”.
For `CCCN(CCC)C1CCc2cccc(O)c2C1` (stereo not given), the Potency was “inactive”.
With `C[C@@H]1O[C@H](C[N+](C)(C)C)CS1` the Potency was “inactive”.
With `CN1C2CCC1CC(OC(c1ccccc1)c1ccccc1N)C2` (stereo not given) the Potency was “inactive”.
With `CC(C)(C)c1o[nH]c(=O)c1CC(N)C(=O)O` (stereo not given) the Potency was “inactive”.
In the case of `CC(=O)c1c(O)c(C)c(O)c(Cc2c(O)c3c(c(C(=O)/C=C/c4ccccc4)c2O)OC(C)(C)C=C3)c1O`, the Potency is reported as “inactive”.
For `CO[C@H]1CC=C2CCN3CCC4=C(CC(=O)OC4)[C@]23C1`, the Potency was “inactive”.
In the case of `Cc1[nH]c2ccc(O)cc2c1CCN`, the Potency is reported as “inactive”.
For `NC(C(=O)O)c1cc(=O)[nH]o1` (stereo not given), the Potency was “inactive”.
With `C=CCN1CC[C@]23c4c5ccc(O)c4O[C@H]2/C(=N/NC(=O)c2ccccc2)CC[C@@]3(O)[C@H]1C5` the Potency was “inactive”.
With `NC(N)=NOCC[C@H](N)C(=O)O` the Potency was “inactive”.
With `CCCN(CCC)CCc1ccc(O)c(O)c1` the Potency was “inactive”.
With `O=C1C=CC(=O)C=C1` the Potency was “inactive”.
For `CC(C)NP(=O)(NC(C)C)OP(=O)(NC(C)C)NC(C)C`, the Potency was “inactive”.
For `COC(=O)N1CCN(C(=O)Cc2ccc(Cl)c(Cl)c2)C(CN2CCCC2)C1` (stereo not given), the Potency was “inactive”.
For `COc1ccc(CNC(=O)/C=C/c2ccc3[nH]cc(CCN(C)C)c3c2)cc1`, the Potency was “inactive”.
In the case of `C[N+](C)(C)CC#CCOC(=O)Nc1cccc(Cl)c1`, the Potency is reported as “inactive”.
With `NC(Cc1cc(O)c(O)cc1O)C(=O)O` (stereo not given) the Potency was “inactive”.
